BAZ2B block: qHTS Assay for Inhibitors of BAZ2B | Bromodomain adjacent to zinc finger domain protein 2B (Homo sapiens), Q9UIF8 | Potency, µM (series often up to 114 µM), without a hit: at the highest dose activity change, negative = inhibition, hits mostly inhibitors | actives 4.4% (n = 360,000) | AID 504333, 2011 | AlphaScreen BAZ2B-H3K14Ac peptide displacement; note: % is set by controls: 0 for no effect and ±100 for the full control effect; nearly all actives have a fitted effect of over 60% in size
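AlphaScreen luminescence quantifies BAZ2B engagement of H3K14Ac peptide; the protein and biotinylated peptide are both at 50 nM final, buffer PBS pH 7.4 with 0.01% Tween-20, all steps at room temperature.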
G9a block: qHTS Assay for Inhibitors of Histone Lysine Methyltransferase G9a; Histone-lysine N-methyltransferase EHMT2 (Homo sapiens), Q96KQ7; G9a H3K9 monomethylation, AlphaScreen, 2 h; Potency, µM (highest dose often 102 µM), for inactives: at the highest dose activity, negative = inhibition, usual class: inhibitors; actives 8.8% (n = 350,000); AID 504332, 2011; note: % is set by controls: 0 for no effect and ±100 for the full control effect; nearly all actives have a fitted effect of over 75% in size
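G9a (20 nM) was preincubated 15 min with compound, then reacted 2 h at room temperature with 500 nM biotin-H3K9 peptide and 20 µM SAM. Monomethyl-H3K9 detected by AlphaScreen using anti-H3K9me1 antibody.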
HP1b chromo inh: HTS for Inhibitors of HP1-beta Chromodomain Interactions with Methylated Histone Tails; Chromobox protein homolog 1 (Homo sapiens), P83916; AlphaScreen HP1-beta / biotin-H3K9me3 peptide binding; Potency, µM (titrated, usually from 114 µM), for inactives: at the highest dose activity change, negative = inhibition, actives largely listed as inhibitors; actives 0.56% (n = 390,000); AID 540317, 2011; note: nearly all actives have a fitted effect of over 70% in size
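Compound inhibition of the preformed complex between 50 nM HP1-beta and 50 nM biotinylated H3K9me3 peptide was read by AlphaScreen. Buffer was PBS pH 7.4 with 0.01% Tween-20. Incubations ran 30 min at room temperature, with 10 ug/mL donor/acceptor beads.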
Sfp inh: qHTS Assay for Inhibitors of Bacillus subtilis Sfp phosphopantetheinyl transferase (PPTase); Potency, µM, inactives show largest response in the series, negative = inhibition, usual class: inhibitors; actives 3.5% (n = 310,000); Biochemical Sfp PPTase activity, qHTS; 4'-phosphopantetheinyl transferase ffp (Bacillus subtilis), Q9F4F7;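 note: the enzyme is Sfp with the accession as filed and its product quenches rhodamine fluorescence; 0% = enzyme reaction without inhibitor and -100% = no enzyme wells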
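Reaction rates are the 30-min fluorescence difference (ex 525, em 598 nm) in wells containing 15 nM Sfp, 5 uM rhodamine-CoA and 12.5 uM BHQ-2-YbbR at pH 7.6 with 10 mM MgCl2.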
L3MBTL1 block: qHTS Assay for the Inhibitors of L3MBTL1; AlphaScreen L3MBTL1–H3K9me1 peptide binding; Lethal(3)malignant brain tumor-like protein 1 (Homo sapiens), Q9Y468; Potency, µM (doses to about 57.1 µM), for inactives: at the highest dose activity, negative = inhibition, most hits filed as inhibitors; actives 0.66% (n = 230,000); AID 485360, 2010; note: % is set by controls: 0 for no effect and ±100 for the full control effect; nearly all actives have a fitted effect of over 60% in size
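First, the protein-peptide complex forms for 30 min at room temperature (L3MBTL1 50 nM, biotinylated H3K9me1 peptide 75 nM). Next, compounds are pin-transferred and incubated 30 min. Finally, AlphaScreen beads are added and read after 30 min.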
JMJD2A Tudor: qHTS Assay for Inhibitors of JMJD2A-Tudor Domain; Potency, µM (highest dose often 114 µM), inactives show top-dose activity change, negative = inhibition, actives largely listed as inhibitors; Lysine-specific demethylase 4A (Homo sapiens), O75164; AlphaScreen JMJD2A-Tudor / H3K4me3 peptide binding; actives 4.4% (n = 390,000); note: % is set by controls: 0 for no effect and ±100 for the full control effect; nearly all actives have a fitted effect of over 50% in size
Target sequence (O75164 whole entry, looked up, the tested form may be a part): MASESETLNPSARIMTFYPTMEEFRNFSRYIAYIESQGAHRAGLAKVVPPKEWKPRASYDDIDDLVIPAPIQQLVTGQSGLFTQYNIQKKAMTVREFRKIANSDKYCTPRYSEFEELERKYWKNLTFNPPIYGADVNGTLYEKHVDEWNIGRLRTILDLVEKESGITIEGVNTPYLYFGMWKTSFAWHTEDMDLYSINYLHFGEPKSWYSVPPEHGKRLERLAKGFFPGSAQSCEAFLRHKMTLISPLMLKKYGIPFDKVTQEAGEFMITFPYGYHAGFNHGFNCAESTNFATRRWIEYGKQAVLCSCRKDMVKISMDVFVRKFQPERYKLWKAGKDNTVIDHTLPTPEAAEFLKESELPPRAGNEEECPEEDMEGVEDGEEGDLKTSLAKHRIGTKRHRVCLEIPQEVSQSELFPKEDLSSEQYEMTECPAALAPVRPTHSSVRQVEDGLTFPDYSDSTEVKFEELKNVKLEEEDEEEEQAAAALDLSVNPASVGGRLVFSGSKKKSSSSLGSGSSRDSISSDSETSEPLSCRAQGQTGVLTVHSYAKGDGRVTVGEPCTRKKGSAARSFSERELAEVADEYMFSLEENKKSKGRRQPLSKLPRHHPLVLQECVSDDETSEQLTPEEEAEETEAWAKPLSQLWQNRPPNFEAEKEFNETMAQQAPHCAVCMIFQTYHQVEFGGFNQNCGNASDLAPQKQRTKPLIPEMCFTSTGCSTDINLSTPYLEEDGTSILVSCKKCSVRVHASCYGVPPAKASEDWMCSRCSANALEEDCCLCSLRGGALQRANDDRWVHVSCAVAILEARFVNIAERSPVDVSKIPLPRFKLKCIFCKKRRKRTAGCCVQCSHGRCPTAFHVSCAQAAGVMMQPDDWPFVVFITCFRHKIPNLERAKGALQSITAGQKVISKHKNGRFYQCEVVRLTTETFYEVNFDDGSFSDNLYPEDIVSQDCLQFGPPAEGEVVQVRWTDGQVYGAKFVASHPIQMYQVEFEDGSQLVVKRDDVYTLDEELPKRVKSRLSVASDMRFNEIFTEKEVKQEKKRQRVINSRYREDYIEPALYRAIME
Starred values were filed as active, the others as inactive; ? = inconclusive; . = no result shown; [ ] = dose if it differs, or a comment. An excerpt weighted towards active compounds, which were near 12% of everything screened. Calls come from the whole dose curve; as a rule, active = well fitted curve in the direction sought with a large enough effect; inconclusive = small, poorly fitted or top-dose-only effect, or another doubt; inactive = no such curve, though single readings can be large; an effect the other way counts as inactive or inconclusive. Potency is the fitted concentration of half-maximal effect.

SMILES	BAZ2B block	G9a block	HP1b chromo inh	Sfp inh	L3MBTL1 block	JMJD2A Tudor
O=C(NC(=S)Nc1ccc(N2CCOCC2)cc1)c1cccc(Cl)c1	17.8µM*	28.2µM*	?	-2.8%	-27.1%	?
Cc1ccc(NC(=S)N(CCC(C)C)C(C)c2ccncc2)c(Cl)c1 (stereo not drawn)	-25.7%	-0.3%[12.7 µM]	23.9%	56.2µM*	.	-19.7%
O=C(c1cccc([N+](=O)[O-])c1)c1ccc2[nH]c(=O)[nH]c2c1	-12.0%	79.4µM*	23.9%	-6.4%	.	-6.3%
CC1Cc2ccccc2N1C(=O)CSc1nnc(-c2cccc(Cl)c2)o1 (stereo not drawn)	-4.1%	-0.3%[59 µM]	48.9%	.	.	-8.6%
O=C(NCc1ccco1)c1nc2nc(-c3cccs3)cc(C(F)(F)F)n2n1	?	44.7µM*	7.8%	-29.2%	?	-18.3%[57.1 µM]
CC(CNS(=O)(=O)c1ccc(Cl)cc1)n1cncn1 (stereo not drawn)	-2.4%	27.1%[59 µM]	12.1%	13.6%	.	-4.2%
CON(C)c1nc(NCC(C)C)nc(OCC#N)n1	4.2%	7.1%[59 µM]	39.4%	21.6%	-2.5%	-2.9%
C/C(=N/NC(=O)c1ccc(C(C)(C)C)cc1)c1ccccn1	.	.	19.8%	.	.	44.7µM*
Fc1ccccc1N1CCN(CC2CCCCC2)CC1	79.4µM*	18.6%[0.501 µM]	?	-6.5%	-3.9%[2.29 µM]	20µM*
CCC(C)(C)n1nnnc1C(c1cc2cc(OC)ccc2[nH]c1=O)N1CCc2ccccc21 (stereo not drawn)	?	?	-14.4%	-38.4%	-9.3%	?
S=C1NCN(Cc2ccco2)CN1c1cccc2ccccc12	-23.4%	-35.7%	22.4%	16.1%	-10.5%	-23.8%
COC(=O)c1c(NS(C)(=O)=O)sc2c1CCCC2	-5.9%	?	34.0%	17.8µM*	2.8%[11.4 µM]	-20.1%
O=S(=O)(c1ccc2c(c1)OCCO2)N1CCN(c2nc(-c3ccccc3)nc3ccccc23)CC1	.	.	18.7%	.	.	-10.2%
Cc1ccc(CNc2ccc(-c3nc(-c4ccco4)no3)cc2[N+](=O)[O-])cc1	4.9%	-9.5%[59 µM]	52.8%	.	.	0.0%
Cc1nn(-c2nnc(C)c(=O)[nH]2)c(C)c1SCC(=O)Nc1ccc(F)cc1	50.1µM*	?	17.2%	31.6µM*	3.5%	31.6µM*
COC(=O)c1cc(OC)c(OC)cc1NC(=O)c1ccc(C)o1	13.0%	10.4%[12.7 µM]	2.0%	-3.2%	.	-24.5%
C/C(=N\OCC(=O)Nc1nc2ccccc2s1)c1ccccc1	-5.8%	-12.1%[59 µM]	39.8%	12.4%	5.5%	-2.8%
COC(=O)c1nc2nc(-c3cccs3)cc(C(F)(F)F)n2n1	-6.8%	6.9%	39.2%	2.9%	3.3%	0.0%
Clc1cccc(CN2CCN(Cc3ccco3)CC2)c1	17.8µM*	7.94µM*	20µM*	?	.	1.78µM*
O=S(=O)(NC(=S)NC1CCCCC1)c1cccs1	-25.2%	20µM*	0.3%	?	1.2%	-13.1%
Cc1cc(/C=C2\SC(=O)N(C)C2=O)c(C)n1-c1ccc(O)cc1	50.1µM*	79.4µM*	-27.7%	-20.2%	-0.1%	?
Cc1cc(C)c(OCC(=O)N(Cc2ccc(N(C)C)cc2)CC2CCCO2)c(C)c1 (stereo not drawn)	28.2µM*	12.6µM*	?	.	.	39.8µM*
CCOC(=O)COc1cc(OCC(=O)OCC)c2c3c(c(=O)oc2c1)CCCC3	-11.1%	1.1%	22.2%	-19.8%	.	-4.9%
O=C(Nc1nc2ccccc2[nH]1)c1cccc(Cl)c1	0.0%	.	34.2%	3.7%	-6.0%	-15.3%
O=C(NC(=S)Nc1ncccn1)c1ccc(F)cc1	?	8.91µM*	-19.0%	15.8µM*	.	-21.7%
SMILES	BAZ2B block	G9a block	HP1b chromo inh	Sfp inh	L3MBTL1 block	JMJD2A Tudor
O=c1c2cc(N3CCOCC3)ccc2[nH]c(=S)n1Cc1ccccn1	-35.3%	?	40.3%	20µM*	-14.9%[11.4 µM]	28.2µM*
Cn1ccc2cc3c(cc21)CCN3C(=O)Nc1cccnc1	?	9.47µM*	-27.6%	?	-2.7%	79.4µM*
COc1cc(-c2ccc3ncnc(N(C)Cc4csc(C)n4)c3c2)cc(OC)c1OC	.	.	.	.	.	-20.6%
Cc1cccc(/C=C/C(=O)c2cc(Br)ccc(=O)c2O)c1	44.7µM*	?	?	14.1µM*	.	?
CC(C)n1c(CSCc2ccc(Cl)cc2Cl)n[nH]c1=S	?	12.6µM*	-4.9%	7.2%	.	-12.0%[57.1 µM]
Cc1csc(CNc2ncnc3ccc(-c4ccc5c(c4)OCO5)cc23)c1	2.9%	3.9%[12.7 µM]	77.4%	.	4.6%	-14.4%
CC(=O)N1CCC(=NNS(=O)(=O)c2cccc([N+](=O)[O-])c2)CC1	-0.5%	10µM*	51.0%	-27.2%	.	-16.7%
Cc1ccc(CN2C(=O)C(CC(C)C)Nc3ncnc(N4CCN(c5ccccn5)CC4)c32)cc1 (stereo not drawn)	?	?	19.1%	.	-5.1%	79.4µM*
COc1ccc(C(=O)Nc2c(Cl)cc(Cl)cc2C(=O)N2CCOCC2)cc1	-15.0%	-6.0%	29.4%	13.6%	-1.5%	-15.1%
CN1CCC(=NNc2ncnc3sc4c(c23)CCCC4)CC1	?	-5.8%[59 µM]	3.0%	10µM*	-7.9%	?
Cc1ccc(CSCC(=O)N(CCC(C)C)c2c(N)n(Cc3ccccc3)c(=O)[nH]c2=O)cc1	5.7%	4.5%[0.501 µM]	29.8%	.	2.0%	3.4%
CCOc1ccc(C2=Nc3ccc(Br)cc3C(c3ccc(N4CCOCC4)cc3)=NN2)cc1	-3.2%	44.7µM*	3.6%	8.9%	-14.1%	-18.6%
OCCNc1nc(Nc2ccc(Cl)cc2)nc(N2CCCC2)n1	.	.	28.5%	.	.	-14.8%
CC(C)C[C@H](NC(=O)OC(C)(C)C)C(=O)N[C@@H](CO)[C@H](O)[C@@H]1C[C@@H]1C(=O)NC1CCCCC1	-7.7%[57.1 µM]	.	56.0%	12.5%	11.1%	-5.6%
Cc1cccc(NC(=O)C2CC(=O)n3cnnc3S2)c1 (stereo not drawn)	?	?	-46.3%	28.2µM*	.	35.5µM*
O=C(CSc1ccccn1)Nc1ccc(N2CCOCC2)cc1	-24.9%	31.6µM*	-35.1%	0.1%	.	?
